According to PubChem BioAssay AID1159580 (chemical genetic matrix, 2015):
Among all 5,500 compounds or so, about 2,000 (36%) were called active. Inconclusive results (about 18%) are left out. Cut-off read from the data, not from the text of the source: active = normalized growth mostly below about 0.91 (no sharp cut-off); inconclusive = no clear call, values can overlap the other calls; inactive = mostly above about 0.92. The list shows a part of the results.

Assay: chemical genetic growth profiling, strain panel (AID 1159580);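 note: tested at 20 µM; growth read once vehicle control cultures reached saturation at 30 °C; 1 = growth at the plate median or of vehicle wells; lower values mean less growth of the strain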
Conditions: S. cerevisiae deletion strains, growth OD

Measured: normalized growth

O=c1c(-c2ccccc2)c(O)c2cccc3c4c(n1c23)CCCC4
active: locus YDL214C, strain PRR2, stronger effect = lower value 0.39 | locus YDR054C, strain cdc34, stronger effect = lower value 0.823 | locus YDR477W, strain SNF1, stronger effect = lower value 0.342 | locus YER123W, strain YCK3, stronger effect = lower value 0.304 | locus YER133W, strain GLC7, stronger effect = lower value 0.459 | locus YFR019W, strain FAB1, stronger effect = lower value 0.233 | locus YGR040W, strain KSS1, stronger effect = lower value 0.439 | locus YGR052W, strain FMP48, stronger effect = lower value 0.266 | locus YGR092W, strain DBF2, stronger effect = lower value 0.172 | locus YHR030C, strain SLT2, stronger effect = lower value 0.139 | locus YHR079C, strain IRE1, stronger effect = lower value 0.182 | locus YHR082C, strain KSP1, stronger effect = lower value 0.186 | locus YHR205W, strain SCH9, stronger effect = lower value 0.314 | locus YJL095W, strain BCK1, stronger effect = lower value 0.272 | locus YJL157C, strain FAR1, stronger effect = lower value 0.243 | locus YJR066W, strain TOR1 (second series), stronger effect = lower value 0.336 | locus YJR066W, strain TOR1, stronger effect = lower value 0.26 | locus YKL048C, strain ELM1, stronger effect = lower value 0.485 | locus YKL067W, strain YNK1, stronger effect = lower value 0.414 | locus YKL101W, strain HSL1, stronger effect = lower value 0.323 | locus YKL203C, strain TOR2, stronger effect = lower value 0.283 | locus YLR113W, strain HOG1, stronger effect = lower value 0.26 | locus YLR133W, strain CKI1, stronger effect = lower value 0.376 | locus YLR403W, strain SFP1, stronger effect = lower value 0.263 | locus YML070W, strain DAK1, stronger effect = lower value 0.318 | locus YMR205C, strain PFK2 (second series), stronger effect = lower value 0.56 | locus YNL020C, strain ARK1, stronger effect = lower value 0.282 | locus YNL183C, strain NPR1, stronger effect = lower value 0.278 | locus YNL307C, strain MCK1 (second series), stronger effect = lower value 0.167 | locus YOL136C, strain PFK27, stronger effect = lower value 0.195 | locus YOR061W, strain CKA2, stronger effect = lower value 0.249 | locus YOR119C, strain RIO1, stronger effect = lower value 0.382 | locus YOR231W, strain MKK1, stronger effect = lower value 0.25 | locus YPL031C, strain PHO85, stronger effect = lower value 0.246 | locus YPL153C, strain RAD53, stronger effect = lower value 0.305 | locus YPL204W, strain HRR25, stronger effect = lower value 0.273 | locus YPL256C, strain CLN2, stronger effect = lower value 0.228 | strain NNK1, stronger effect = lower value 0.732
inactive: locus YAR019C, strain CDC15, stronger effect = lower value 0.935 | locus YBL105C, strain PKC1, stronger effect = lower value 0.939 | locus YBR135W, strain CKS1, stronger effect = lower value 0.926 | locus YBR136W, strain MEC1, stronger effect = lower value 0.934 | locus YBR160W, strain CDC28, stronger effect = lower value 0.958 | locus YDL017W, strain CDC7, stronger effect = lower value 0.94 | locus YDL028C, strain MPS1, stronger effect = lower value 0.944 | locus YDL101C, strain DUN1, stronger effect = lower value 0.973 | locus YDL108W, strain KIN28, stronger effect = lower value 0.924 | locus YDL132W, strain cdc53, stronger effect = lower value 0.939 | locus YDR052C, strain DBF4, stronger effect = lower value 0.957 | locus YDR226W, strain ADK1, stronger effect = lower value 0.94 | locus YFL009W, strain cdc4, stronger effect = lower value 0.929 | locus YFL029C, strain CAK1, stronger effect = lower value 0.934 | locus YFR003C, strain YPI1, stronger effect = lower value 0.952 | locus YFR028C, strain CDC14, stronger effect = lower value 0.927 | locus YIL147C, strain SLN1, stronger effect = lower value 0.917 | locus YJL128C, strain PBS2, stronger effect = lower value 0.906 | locus YJR016C, strain ILV3, stronger effect = lower value 0.926 | locus YKL193C, strain SDS22, stronger effect = lower value 0.934 | locus YMR001C, strain CDC5, stronger effect = lower value 0.935 | locus YMR277W, strain FCP1, stronger effect = lower value 0.933 | locus YNL006W, strain LST8, stronger effect = lower value 0.932 | locus YNL161W, strain CBK1, stronger effect = lower value 0.944 | locus YNL207W, strain RIO2, stronger effect = lower value 0.95 | locus YNL222W, strain SSU72, stronger effect = lower value 0.939 | locus YOL078W, strain AVO1, stronger effect = lower value 0.927 | locus YOR329C, strain SCD5, stronger effect = lower value 0.948 | locus YPL209C, strain IPL1, stronger effect = lower value 0.944 | locus YPR025C, strain CCL1, stronger effect = lower value 0.952 | locus YPR106W, strain ISR1, stronger effect = lower value 0.93 | locus YPR111W, strain DBF20, stronger effect = lower value 0.94 | strain TSCII, stronger effect = lower value 0.918
